Measurements from PubChem BioAssay AID547 (Emory University Molecular Libraries Screening Center, 2006).
Where “and” joins values, the source holds several entries; their conditions need not be identical. Equal values may be shown once. Among all 1,300 compounds or so, about 10 (0.8%) were called active. The rule behind the calls is not given here. This excerpt belongs to a sample that is enriched for actives.

Molecular target: Chaperone protein DnaK (Escherichia coli (strain K12)) (UniProt P0A6Y8)
Test: blockers of bacterial DnaK function – luminescence, E. coli K12, primary screen (AID 547);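 note: tested at 10 µM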
Settings: DnaK chaperone assay, luminescence read-out; active compounds read low

luminescence, active:
O=C(c1ccc(F)cc1)C1CCN(CCn2c(=O)[nH]c3ccccc3c2=O)CC1 1.7e+06 cps
O=C(Nc1ccc([N+](=O)[O-])cc1Cl)c1cc(Cl)ccc1O 1.7e+06 cps
CCCCCCCCCCCCCCCC(=O)NCC(COP(=O)([O-])OCC[N+](C)(C)C)OCC (stereo unspecified) 1.9e+06 cps

luminescence, inactive:
CC(COc1ccc(/C=C/c2ccccc2)cc1)[N+](C)(C)C (stereo unspecified) 2.1e+06 cps
CC(C)(C)NCC(O)c1cc(O)cc(O)c1 (stereo unspecified) 2.3e+06 cps
CCCC(=O)NCCc1c2n(c3ccc(OC)cc13)CCCc1ccccc1-2 2.6e+06 cps
NC(=NCc1ccccc1)NC(=O)c1nc(Cl)c(N)nc1N 2.1e+06 cps
CCCn1c(=O)c2[nH]c(-c3ccc(OCC(=O)Nc4ccc(C#N)cc4)cc3)nc2n(CCC)c1=O 2.3e+06 cps
CCn1c(=O)c2[nH]c(-c3ccccc3)nc2n(CC)c1=O 2.8e+06 cps
N#C/C(=C\c1c[nH]c2ccccc12)C(=O)c1ccc(O)c(O)c1 2.2e+06 cps
CN=C(NC#N)Nc1ccc(C2=NNC(=O)CC2C)cc1 (stereo unspecified) 2.6e+06 cps
NC[C@H](O)c1ccc(O)c(O)c1 2.6e+06 cps
Oc1ccc(O)cc1 2.9e+06 cps
CCN(CC)CCCC(C)Nc1c2ccc(Cl)cc2nc2ccc(OC)cc12 (stereo unspecified) 2.3e+06 cps
CC(N)C1CCC(C(=O)Nc2ccncc2)CC1 (stereo unspecified) 2.8e+06 cps
CN(C)CCC(c1ccc(Cl)cc1)c1ccccn1 (stereo unspecified) 2.6e+06 cps
CCc1cccc(N(C)C(N)=Nc2cccc3ccccc23)c1 2.4e+06 cps
Cc1ccccc1N1CCN(S(=O)(=O)C[C@]23CCC(CC2NC(=O)[C@@H](N)CCS(C)(=O)=O)C3(C)C)CC1 (stereo partly specified) 2.6e+06 cps
CC(C)Cn1c(=O)n(C)c(=O)c2[nH]cnc21 2.1e+06 cps
CCCCN1CCC(COC(=O)c2cc(Cl)c(N)c3c2OCCO3)CC1 2.2e+06 cps
CNCCNS(=O)(=O)c1cccc2cnccc12 2.6e+06 cps
Nc1ncnc2c1nc(Sc1ccc(Cl)cc1)n2C1OC2COP(=O)(O)O[C@@H]2[C@@H]1O (stereo partly specified) 2.7e+06 cps
C#CC(N)CCC(=O)O (stereo unspecified) 2.7e+06 cps
c1ccc(-c2ccccn2)nc1 2.6e+06 cps
CC1CNCCN1S(=O)(=O)c1cccc2cnccc12 (stereo unspecified) 3.1e+06 cps and 2.6e+06 cps
O=c1[nH]c2cc(C(F)(F)F)ccc2n1-c1cc(C(F)(F)F)ccc1O 2.6e+06 cps
Clc1ccc2c(c1)C(N1CCNCC1)=Nc1ccccc1O2 3.1e+06 cps
O=C1N=C(O)CN1/N=C/c1ccc(-c2ccc([N+](=O)[O-])cc2)o1 3e+06 cps
CCCCCCCCCCCCCCCC(=O)NCCO 2.9e+06 cps
N.N.N.N.N.N.N.N.N.N.N.N.N.N.O.O.[Cl-].[Cl-].[Cl-].[Cl-].[Cl-].[Cl-].[Ru+4].[Ru+5].[Ru+5] 2.1e+06 cps
C[C@]12CCC(=O)C=C1CC[C@@H]1[C@@H]2C(=O)C[C@@]2(C)[C@H]1CC[C@]2(O)C(=O)CO 2.3e+06 cps
COc1cc(C(O)CO)ccc1O (stereo unspecified) 2.8e+06 cps
O=C(O)/C=C/c1cnc[nH]1 2.2e+06 cps
O=c1cc(-c2ccccc2)[nH]c2nc(Cl)ccc12 2.7e+06 cps
O=C(c1ccccc1)c1ccc2n1CCC2C(=O)O (stereo unspecified) 2.9e+06 cps
O=C(OCCN1CCCCC1)c1c[nH]c2ccccc12 2.9e+06 cps
O=C(O)c1cc(=O)cc(C(=O)O)[nH]1 2.7e+06 cps
CC(C)OC(=O)C(C)(C)Oc1ccc(C(=O)c2ccc(Cl)cc2)cc1 2.9e+06 cps
CC(C)NCC(O)c1ccc(NS(C)(=O)=O)cc1 (stereo unspecified) 2.3e+06 cps
N.N.O=C(O)C1(C(=O)O)CCC1.[Pt+2] 2.5e+06 cps
NC(CO)C(=O)NNCc1ccc(O)c(O)c1O (stereo unspecified) 2.2e+06 cps
CCN(CC)C(C)C(=O)N1c2ccccc2Sc2ccccc21 (stereo unspecified) 2.4e+06 cps
CC1(C)C(=O)N(CCN2CCC(C(=O)c3ccc(F)cc3)CC2)c2ccccc21 2.6e+06 cps
Cn1c(=O)c2c(nc(/C=C/c3cccc(Cl)c3)n2C)n(C)c1=O 2.6e+06 cps
COc1cccc(-c2cc(=O)c3ccccc3o2)c1N 2.2e+06 cps
COc1ccccc1N1CCN(CCN2C(=O)CC3(CCCC3)CC2=O)CC1 3.1e+06 cps
Cc1cc(C)c(NC(=O)C[C@H](CC(=O)O)c2cccc3ccccc23)c(C(=O)N2CCC3(CCCC3)CC2)c1 2.4e+06 cps
CCNC(=O)[C@H]1O[C@@H](n2cnc3c(N)nc(NCCc4ccc(CCC(=O)O)cc4)nc32)C(O)[C@H]1O (stereo partly specified) 2.4e+06 cps
Cc1cn([C@H]2C=C[C@@H](CO)O2)c(=O)[nH]c1=O 2.9e+06 cps
CN(C)c1cc2c(Nc3ccc4c(cnn4Cc4ccccc4)c3)ncnc2cn1 3e+06 cps
CN=C(N)NCCC[C@H](N)C(=O)O 2.2e+06 cps
CC1(NCC(O)COc2cccc3[nH]ccc23)CCC(C(C)(C)NC(=O)CBr)CC1 (stereo unspecified) 2.2e+06 cps
CN(C)C/C=C(/c1ccc(Br)cc1)c1cccnc1 1.8e+06 cps
OCCN1CCN(CCCN2c3ccccc3Sc3ccc(C(F)(F)F)cc32)CC1 2.6e+06 cps
COc1cc2nc(N3CCN(C(=O)OCc4ccccc4)C(C(=O)NC(C)(C)C)C3)nc(N)c2cc1OC (stereo unspecified) 2.3e+06 cps
C[C@H]1CC2C3CCC4=CC(=O)C=C[C@]4(C)[C@@]3(Cl)[C@@H](O)C[C@]2(C)[C@@]1(O)C(=O)CO (stereo partly specified) 2.6e+06 cps
CCSC(N)=Nc1ccc(C(F)(F)F)cc1 2.3e+06 cps
CN=c1nc(-c2ccccc2)n(-c2ccccc2)s1 2.4e+06 cps
Fc1ccc([C@@H]2CCNC[C@H]2COc2ccc3c(c2)OCO3)cc1 2.9e+06 cps
C[C@]12C=CC(=O)C=C1CC[C@@H]1C2=CC[C@]2(C)[C@@H](C(=O)CN3CCN(c4cc(N5CCCC5)nc(N5CCCC5)n4)CC3)CC[C@@H]12 2.4e+06 cps
NC1(C(=O)O)CCc2cc(C(=O)O)ccc21 (stereo unspecified) 2.8e+06 cps
CC#C[C@]1(O)CC[C@H]2[C@@H]3CCC4=CC(=O)CCC4=C3[C@@H](c3ccc(N(C)C)cc3)C[C@@]21C 2e+06 cps
CC(=O)O[C@H]1CC2(C)[C@@H](C[C@@H](O)[C@H]3[C@@]4(C)CC[C@@H](O)[C@@H](C)[C@@H]4CC[C@@]32C)C1=C(CCC=C(C)C)C(=O)O (stereo partly specified) 2.8e+06 cps
COCc1nc2c([nH]1)c(=O)n(C)c(=O)n2CC(C)C 2.7e+06 cps
CCCCCCCCCCCCCCCCCC(=O)NCC(COP(=O)([O-])OCC[N+](C)(C)C)OCC (stereo unspecified) 2.8e+06 cps
N[C@@H](CCC(=O)N[C@H](CSN=O)C(=O)NCC(=O)O)C(=O)O 2.5e+06 cps
O=C(O)c1cc2cc(F)ccc2[nH]1 2.1e+06 cps
CCCCCCCCCC[Si](C)(C)CCC(=O)NC(Cc1ccc(C)cc1)c1ccccc1 (stereo unspecified) 2.8e+06 cps
C[C@H](CS)C(=O)N1CCC[C@H]1C(=O)O 2.6e+06 cps
CC(=O)NCCc1ccc(O)c(O)c1 2.8e+06 cps
NC(=O)c1ccccc1 2.5e+06 cps
CC(N)=NCCC[C@H](N)C(=O)O 2.6e+06 cps
CC1C(=O)N(C)C(=O)c2nc[nH]c21 (stereo unspecified) 2.4e+06 cps
N=S(=O)(O)Cc1noc2ccccc12 2.1e+06 cps
O=c1ccc2c(OCCCCc3ccccc3)c3ccoc3cc2o1 2.8e+06 cps
O=c1[nH]c2cc([N+](=O)[O-])c([N+](=O)[O-])cc2[nH]c1=O 3e+06 cps
Nc1ccc(CCNc2ncnc3c2ncn3C2OC(CO)C(O)C2O)cc1 (stereo unspecified) 2.9e+06 cps
O=c1cc(O)cc(/C=C/c2ccc(O)c(O)c2)o1 2.5e+06 cps
N#CC(Cc1ccc(O)c(O)c1)C(=O)N1CCc2ccccc21 (stereo unspecified) 2.2e+06 cps
CC[N+](C)(C)Cc1ccccc1Br 2.5e+06 cps
NCCc1cnc[nH]1 3.3e+06 cps
NCCCCCCCCCCN 2.6e+06 cps
CC(C)(C)NCC(O)COc1nsnc1N1CCOCC1 (stereo unspecified) 2.3e+06 cps
CN(C)c1nc(N(C)C)nc(N(C)C)n1 2.4e+06 cps
COc1ccc(-c2ccc(N)[n+](CCCC(=O)O)n2)cc1 2.3e+06 cps
COc1cc2c(cc1OC)-c1cc(=Nc3c(C)cc(C)cc3C)n(C)c(=O)n1CC2 2.5e+06 cps
COc1ccccc1N1CCN(CCCCNC(=O)c2ccc3ccccc3c2)CC1 2.7e+06 cps
CC(N)(Cc1ccc(O)c(O)c1)C(=O)O (stereo unspecified) 2.3e+06 cps
OC[C@H]1O[C@@H](n2cnc3c(Nc4ccccc4)ncnc32)C(O)[C@H]1O (stereo partly specified) 2.3e+06 cps
CCCCCCCCCCC/C=C\C(C)(C)/C=C\CCCC(=O)O 2.3e+06 cps
O=C(O)CNC(=O)C(CS)Cc1ccccc1 (stereo unspecified) 2.3e+06 cps
